ADAM17 inh: inhibits human ADAM17. P78536. recombinant ADAM17, EDANS/DABCYL FRET peptide cleavage. inhibition, % at 6.95 µM. actives 0.83% (n = 370,000). AID 720648;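 active = inhibition above the mean of compounds lying between control limits plus 3 SD, set per campaign, cut at about 8.5% in these data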;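 note: 0% = DMSO-only wells as the low control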
V-ATPase pH: yeast V-ATPase proton transport regulation by pHLuorin | response, % at 10 µM | S. cerevisiae, pHLuorin cytosolic pH fluorescence | actives 0.37% (n = 350,000) | AID 504577; in the data active = response mostly above about 7.3%, no sharp cut-off; inactive = mostly below about 5.4%; note: actives read high
ADAM10 inh: inhibitors of human ADAM10. inhibition, % at 7 µM. actives 0.62% (n = 370,000). recombinant ADAM10, EDANS/DABCYL FRET peptide cleavage, 3 h. AID 720582;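 active = inhibition above a per-campaign cutoff equal to the mean of compounds falling between control-based bounds plus 3 SD, cut at about 20% in these data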;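 note: 0% = DMSO wells while the 100% control is not disclosed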
Target sequence (O14672 214-748 limits assumed): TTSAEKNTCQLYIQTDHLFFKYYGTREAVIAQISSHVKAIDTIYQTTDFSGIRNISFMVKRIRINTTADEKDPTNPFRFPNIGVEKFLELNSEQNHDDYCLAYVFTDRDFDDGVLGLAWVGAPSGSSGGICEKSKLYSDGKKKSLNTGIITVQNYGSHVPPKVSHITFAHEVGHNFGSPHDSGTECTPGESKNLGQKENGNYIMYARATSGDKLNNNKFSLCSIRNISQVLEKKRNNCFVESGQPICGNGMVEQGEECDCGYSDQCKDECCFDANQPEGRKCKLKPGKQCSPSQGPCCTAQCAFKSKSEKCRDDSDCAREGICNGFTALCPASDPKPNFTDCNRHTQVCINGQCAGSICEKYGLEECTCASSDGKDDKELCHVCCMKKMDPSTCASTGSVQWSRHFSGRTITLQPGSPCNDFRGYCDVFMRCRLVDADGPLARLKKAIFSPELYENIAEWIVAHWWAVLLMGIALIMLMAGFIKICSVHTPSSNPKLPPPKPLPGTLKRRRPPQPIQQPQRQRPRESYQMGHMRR
KLK7 zymogen act: activators of human kallikrein-7 zymogen. purified proKLK7, EDANS-DABCYL substrate fluorescence; 100% is mature enzyme control, 0% vehicle. P49862. actives 0.9% (n = 370,000). activation, % at 7 µM;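 active = activation above the mean of all tested compounds plus 3 SD, computed per campaign excluding outliers beyond control limits, cut at about 13% in these data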
proKLK7 act conf: confirmation of human kallikrein-7 zymogen activators; actives 68% (n = 3,200); AID 686949; shares compounds with KLK7 zymogen act; activation, % at 7 µM; purified proKLK7, EDANS-DABCYL substrate fluorescence; scaled: vehicle 0, mature enzyme 100;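 active = activation, as change over the incubation, above the mean of all tested compounds plus 3 SD, cut at about 13% in these data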
EDANS interfere: fluorescence interference counter-screen for KLK7 activators; shares compounds with KLK7 zymogen act; activation, % at 7 µM; actives 80% (n = 3,200); EDANS-DABCYL substrate fluorescence interference, no enzyme, 4 h; solvent 0%, active enzyme control 100%;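 active = activation above the all-compound mean plus 3 SD, ignoring values outside control-based bounds, cut at about 4.8% in these data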;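 note: value is the 4 h activation minus the activation read at time zero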
K7 EDANS ctr: counter-screen for kallikrein-7 activators: EDANS-DABCYL interference, dose response | EDANS-DABCYL peptide fluorescence interference, no enzyme | shares compounds with KLK7 zymogen act | EC50, µM | actives 20% (n = 250);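 active = compounds that raise the fluorescence signal in this interference counterscreen, with EC50 at or below 10 µM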;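 note: intact quenched peptide substrate alone read at 355 nm excitation and 520 nm emission; signal is fluorescence gain from T0 to T4 after four hours at room temperature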
An asterisk follows results filed as active; i = inactive; . = no result given. Shown are actives, neighbours in structure and some others; about 2.3% of the full set was active somewhere.

SMILES	ADAM17 inh	V-ATPase pH	ADAM10 inh	KLK7 zymogen act	proKLK7 act conf	EDANS interfere	others
CCCS(=O)(=O)c1c(S(=O)(=O)CCC)c2cc(-c3ccncc3)ccn2c1C(=O)OC	i	-1	i	66*	67*	65*
CN(Cc1ccco1)C(=O)CN1C(=O)C2(OCCCO2)c2ccccc21	1	.	-8	1	.	.
Cc1cc(N(C)Cc2ccccc2)nc(-c2ccccc2)n1	0	0	1	0	.	.
CCc1cc(=O)oc2c(C)c(O)c(CN3CCCCC3)cc12	i	1	i	49*	64*	79*
COCCNS(=O)(=O)c1ccc2c3c(cccc13)C(=O)N2C	-189	1	i	28*	78*	88*
COc1cc2c3nnc(-c4ccc(F)cc4)c-3cn(Cc3ccc(F)cc3)c2cc1OC	-119	3	i	13*	-5	-7
Cn1c2c(c(=O)n(C)c1=O)C(C(F)(F)F)(C(F)(F)F)N=C(c1ccccc1Cl)N2	-1	0	-1	0	.	.
COc1cccc(N=c2oc3cc(O)ccc3cc2C(=O)NCC2CCCO2)c1 (stereo unspecified)	i	-1	i	66*	9	6.5*
CCCCOCC1CN(CCCC)S(=O)(=O)c2c(cccc2Sc2ccc(OC)c(OC)c2)O1 (stereo unspecified)	4	.	2	0	.	.
CC(C)C[C@H](NC(=O)c1nc[nH]c1C(=O)N[C@@H](CC(C)C)C(=O)OCc1ccccc1)C(=O)OCc1ccccc1	2	-6	8	0	.	.
CCCCn1nnnc1C(c1cc2ccccc2o1)N1CCN(c2ccccc2F)CC1 (stereo unspecified)	-1	.	-7	0	.	.
O=C(COC(=O)c1ccccc1NCCO)NCC1CCCCC1	-440	-4	i	21*	5	5.2*
O=C(NCc1cccs1)C1C2C=CC3(CN(Cc4ccccc4)C(=O)C13)O2 (stereo unspecified)	6	.	-4	-1	.	.
Cc1ccc(-c2cc(C(=O)NN3CCOCC3)c3cc(Br)ccc3n2)o1	-116	1	-351	52*	-185	-137
CCCOc1ccccc1N1C(=O)CC(N(O)c2ccccc2)C1=O (stereo unspecified)	1	-2	-6	47*	29*	31*
CCN(CC)c1ccc(NC(=O)CSc2nnc(SCc3ccc(Cl)cc3)s2)cc1	2	.	4	0	.	.
CC(C)OC(=O)c1c(N)n(CCCN2CCOCC2)c2nc3ccccc3nc12	i	-1	i	28*	9	7.4*
CCc1cc(=O)oc2cc(OC(C)=O)cc(OC(C)=O)c12	i	2	i	79*	486*	534*
CCNC(=S)NNC(=O)c1cc(Br)cs1	-6	1	-5	13*	6	6.5*
Cc1c(C)n(Cc2ccc(-c3ccccc3C(=O)O)cc2)c2ccc(C(=O)N[C@@H](C)c3ccc(Br)cc3)cc12	0	.	5	1	.	.
CCN(C(=O)[C@@H](C)[C@@H](O)c1ccc(Cl)cc1)c1ccccc1	5	.	-3	0	.	.
Cc1ccc(Nc2nc(Cl)nc(NC(C)(C)C)n2)cc1	5	1	11	1	.	.
Cc1onc(-c2ccccc2)c1-c1nnc(COC(=O)c2ccc(F)cc2)o1	6	1	14	0	.	.
O=C(Nc1c(-c2ccccc2)nc2ncccn12)c1ccccc1	-68	.	-238	13*	60*	14*	K7 EDANS ctr=i
O=C(c1nc2n(n1)C(c1ccc(Cl)cc1)C=C(c1ccccc1)N2)N1CCOCC1 (stereo unspecified)	-48	0	-143	54*	-37	-34
Nc1[nH]c2cc(C(F)(F)F)ccc2c1C(=O)N1CCN(CCc2ccccc2)CC1	-10	.	-13	0	.	.
COc1ccc2nc3cc(Cl)ccc3c(Nc3cc(C(C)C)c(O)cc3C)c2c1	-45	3	-83	20*	0	2

Screening results (PubChem)
